Test [1] in a line: A CellTox Green Cytotoxicity Assay to monitor cytotoxicity in HepG2 cells - 24 hour (AID 1224878). Also: nearly all actives have a fitted effect of over 45% in size. The method, boiled down:
(§1)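 HepG2 cells were seeded together with the CellTox Green dye at 600 cells/well, left 5 h at 37 C/5% CO2, then given compounds in DMSO. Fluorescence from dye bound to dead-cell DNA was read repeatedly over 40 h of treatment at 37 C.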

Test [2] can be described thus: A CellTox Green Cytotoxicity Assay to monitor cytotoxicity in HepG2 cells - 40 hour (AID 1224879). Also: nearly all actives have a fitted effect of over 40% in size. Also: potency is read from the fitted curve at half-maximal effect. The procedure, abridged: as §1
Test [3] is described as follows: qHTS RealTime-Glo MT Cell Viability Assay in HEK293 cells - 0 hour (AID 1224880). Also: top concentration of the series differs between compounds; nearly all actives have a fitted effect of over 45% in size. The procedure, abridged: (§2)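 HEK293 cells mixed with RealTime-Glo reagents (NanoLuc plus cell-permeant prosubstrate) at 600 cells/well, preincubated 5 h at 37 C/5% CO2, then given 23 nL compound in DMSO. Nonlytic luminescence from viable cells was read at 0, 8, 16, 24, 32 and 40 h.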
Background: In qHTS, concentration-response curves come from the screen itself.

Test [4] can be described thus: A CellTox Green Cytotoxicity Assay to monitor cytotoxicity in HEK293 cells - 32 hour (AID 1224881). Also: nearly all actives have a fitted effect of over 40% in size. The procedure, abridged: (§3)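 HEK293 cells premixed with CellTox Green dye were seeded at 600 cells/well and left 5 h at 37 C/5% CO2 before pin transfer of 23 nL compound in DMSO. Fluorescence from dye bound to dead-cell DNA was read during 40 h treatment.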
The nature of test [5]: A CellTox Green Cytotoxicity Assay to monitor cytotoxicity in HepG2 cells - 0 hour (AID 1224882). Also: nearly all actives have a fitted effect of over 35% in size. The procedure, abridged: as §1
Test [6] in a line: A CellTox Green Cytotoxicity Assay to monitor cytotoxicity in HepG2 cells - 32 hour (AID 1224883). Also: nearly all actives have a fitted effect of over 50% in size. The procedure, abridged: as §1
Test [7] is described as follows: A CellTox Green Cytotoxicity Assay to monitor cytotoxicity in HEK293 cells - 8 hour (AID 1224884). Also: nearly all actives have a fitted effect of over 35% in size. The method, boiled down: as §3
Test [8] can be described thus: qHTS RealTime-Glo MT Cell Viability Assay in HepG2 cells - 16 hour (AID 1224885). Also: nearly all actives have a fitted effect of over 50% in size. The method, boiled down:
(§4)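 Viability was tracked continuously by NanoLuc luminescence from prosubstrate reduced by living HepG2 cells, at successive time points over 40 h of compound exposure. Cells with reagent were preincubated 5 h at 37 °C before compound addition.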

Test [9] in a line: A CellTox Green Cytotoxicity Assay to monitor cytotoxicity in HEK293 cells - 16 hour (AID 1224888). Also: nearly all actives have a fitted effect of over 35% in size. The procedure, abridged: as §3
The nature of test [10]: qHTS RealTime-Glo MT Cell Viability Assay in HepG2 cells - 0 hour (AID 1224889). Also: nearly all actives have a fitted effect of over 50% in size. The procedure, abridged: as §4
Test [11] can be described thus: A CellTox Green Cytotoxicity Assay to monitor cytotoxicity in HepG2 cells - 8 hour (AID 1224890). Also: nearly all actives have a fitted effect of over 45% in size. The procedure, abridged:
as §1

The nature of test [12]: qHTS assay to identify small molecule antagonists of the estrogen receptor alpha (ER-alpha) signaling pathway using the BG1 cell line in the presence of 0.1 nM 17-beta-estradiol - cell viability counter screen (AID 1259241). Also: nearly all actives have a fitted effect of over 40% in size. The procedure, abridged:
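VM7Luc4E2 cells (endogenous full-length ER-alpha, 4xERE-luciferase), cultured 5 days in charcoal-stripped serum, exposed to compounds with 0.1 nM 17beta-estradiol (final) for 22 hr at 37C. Viability read in same wells as live-cell protease fluorescence after 30 min.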

Test [13] in a line: qHTS assay to identify small molecule HDAC inhibitors (AID 1259364). Also: nearly all actives have a fitted effect of over 45% in size. Also: potency is read from the fitted curve at half-maximal effect. The procedure, abridged:
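Wild-type HCT-116 cells were plated overnight, exposed to compounds for 2 h at 37 °C, then given HDAC-Glo class I/II luminogenic reagent for 30 min at room temperature before luminescence was read.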

Test [14] can be described thus: qHTS assay to identify small molecule HDAC inhibitors - cell viability counter screen (AID 1259365). Also: series mostly up to about 92 µM; nearly all actives have a fitted effect of over 50% in size. The procedure, abridged:
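Wild-type HCT-116 cells, 1,500/well, cultured overnight, then compound-treated 2 h at 37 C. Viability measured as ATP luminescence with CellTiter-Glo after 30 min at room temperature.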

Test [15] in a line: qHTS RealTime-Glo MT Cell Viability Assay in HEK293 cells - 24 hour (AID 1224886). The procedure, abridged:
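Viability tracked continuously by luminescence as live cells reduce a prosubstrate for NanoLuc; HEK293 cells preincubated 5 h, compound-treated at 37 C, and read at 0, 8, 16, 24, 32 and 40 h.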

Test [16] in a line: qHTS RealTime-Glo MT Cell Viability Assay in HEK293 cells - 8 hour (AID 1224887). The method, boiled down: as §2
Test [17] is described as follows: qHTS assay to identify small molecule antagonists of the androgen receptor (AR) signaling pathway using the MDA cell line in the presence of 0.5 nM R1881 - cell viability counter screen (AID 1259242). Also: nearly all actives have a fitted effect of over 45% in size. The procedure, abridged:
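MDA-kb2 cells (human breast carcinoma, stably carrying MMTV-luciferase reporter) were exposed to compounds with 0.5 nM R1881 (final) for 16 hr at 37C, 0% CO2; viability then read as live-cell protease fluorescence (CellTiter-Fluor, 30 min) in the same wells.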

The target in test [18] is Androgen receptor (Homo sapiens) (UniProt P10275). The test is described as follows: qHTS assay to identify small molecule antagonists of the androgen receptor (AR) signaling pathway using the MDA cell line in the presence of 0.5 nM R1881 (AID 1259243). Also: nearly all actives have a fitted effect of over 50% in size. The procedure, abridged: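 MDA-kb2 human breast carcinoma cells carrying an MMTV-luciferase reporter (AR- and GR-responsive) were plated, rested 5 hr at 37C, dosed with compounds, then stimulated with 0.5 nM R1881 (final) for 16 hr; luminescence was read after ONE-Glo.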
Sequence of Androgen receptor (Homo sapiens) (P10275 whole entry, looked up): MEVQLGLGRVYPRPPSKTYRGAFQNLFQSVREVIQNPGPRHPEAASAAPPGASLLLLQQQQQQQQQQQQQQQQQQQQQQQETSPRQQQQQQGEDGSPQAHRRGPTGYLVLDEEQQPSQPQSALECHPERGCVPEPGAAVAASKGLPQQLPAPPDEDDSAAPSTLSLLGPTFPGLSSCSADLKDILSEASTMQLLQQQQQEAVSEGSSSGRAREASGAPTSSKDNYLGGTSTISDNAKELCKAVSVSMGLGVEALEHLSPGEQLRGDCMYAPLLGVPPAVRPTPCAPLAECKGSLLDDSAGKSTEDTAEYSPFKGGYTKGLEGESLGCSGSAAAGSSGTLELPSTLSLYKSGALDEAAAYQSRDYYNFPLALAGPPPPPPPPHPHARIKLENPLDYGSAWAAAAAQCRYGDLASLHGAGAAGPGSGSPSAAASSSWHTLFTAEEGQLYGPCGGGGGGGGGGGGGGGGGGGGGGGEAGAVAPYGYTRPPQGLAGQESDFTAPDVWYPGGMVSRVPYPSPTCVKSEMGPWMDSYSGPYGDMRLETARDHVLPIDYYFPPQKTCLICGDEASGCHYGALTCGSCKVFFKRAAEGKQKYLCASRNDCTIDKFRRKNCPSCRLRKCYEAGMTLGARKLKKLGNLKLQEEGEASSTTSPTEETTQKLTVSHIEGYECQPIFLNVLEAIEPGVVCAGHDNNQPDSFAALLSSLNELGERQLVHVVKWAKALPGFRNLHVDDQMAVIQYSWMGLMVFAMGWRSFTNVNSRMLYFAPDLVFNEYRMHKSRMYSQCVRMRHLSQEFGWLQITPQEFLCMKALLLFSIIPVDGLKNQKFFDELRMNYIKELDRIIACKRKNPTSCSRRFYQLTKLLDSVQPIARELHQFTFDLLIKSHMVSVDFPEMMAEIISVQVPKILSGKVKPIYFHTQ

The target of test [19] is Estrogen receptor (Homo sapiens) (UniProt P03372). The experiment in a line: qHTS assay to identify small molecule antagonists of the estrogen receptor alpha (ER-alpha) signaling pathway using the BG1 cell line in the presence of 0.1 nM 17-beta-estradiol (AID 1259244). Also: nearly all actives have a fitted effect of over 50% in size. The method, boiled down:
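VM7Luc4E2 cells (endogenous full-length ER-alpha, stable 4xERE-luciferase) were grown 5 days in phenol red-free medium with charcoal-stripped FBS, then exposed 22 h at 37C to compounds plus 0.1 nM (final) 17beta-estradiol; ONE-Glo luminescence read-out.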

Test [20] in a line: qHTS assay to identify small molecule phospholipidosis (PLD) inducers (AID 1259344; active = well fitted curve in the direction sought with a large enough effect; an effect the other way counts as inactive or inconclusive). The method, boiled down:
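HepG2 cells on collagen I, attached 4 h at 37 C, were co-treated with compound and LipidTOX Red dye for 24 h at 37 C, then fixed with paraformaldehyde plus Hoechst 33342 and imaged by high-content microscopy for phospholipid accumulation.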

Values without a mark were called inactive. Inconclusive results are not listed. Activity calls are given as the source filed them. Unless noted, calls follow the shape of the dose curve; as a rule, active = well fitted curve in the direction sought with a large enough effect in the repeat runs; inconclusive = weak or mixed curves; inactive = no such curve, though single readings can be large; an effect the other way counts as inactive or inconclusive.

Sequence of Estrogen receptor (Homo sapiens) (P03372 whole entry, looked up): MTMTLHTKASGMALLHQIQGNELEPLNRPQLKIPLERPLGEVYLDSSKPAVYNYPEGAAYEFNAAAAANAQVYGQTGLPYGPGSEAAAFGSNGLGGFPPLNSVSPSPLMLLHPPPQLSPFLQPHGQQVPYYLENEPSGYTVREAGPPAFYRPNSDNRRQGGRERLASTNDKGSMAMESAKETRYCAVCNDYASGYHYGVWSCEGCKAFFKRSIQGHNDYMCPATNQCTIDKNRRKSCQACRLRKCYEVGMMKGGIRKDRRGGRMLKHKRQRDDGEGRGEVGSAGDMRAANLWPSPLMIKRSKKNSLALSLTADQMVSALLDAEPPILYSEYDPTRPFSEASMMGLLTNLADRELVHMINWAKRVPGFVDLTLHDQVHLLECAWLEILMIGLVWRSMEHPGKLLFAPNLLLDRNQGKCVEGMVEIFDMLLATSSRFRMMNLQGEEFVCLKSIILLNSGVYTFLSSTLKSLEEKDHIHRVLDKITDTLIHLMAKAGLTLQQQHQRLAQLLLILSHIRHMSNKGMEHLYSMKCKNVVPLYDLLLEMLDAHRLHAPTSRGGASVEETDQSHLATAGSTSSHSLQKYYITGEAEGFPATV

As for `CC(=O)c1ccc2ccc3ccccc3c2c1`, the Potency result in [1], in test [2], in [3], in [4], in [5] and in [6] was “inactive” each time. For the same molecule, the Potency entry in test [7], in test [9], in test [10], in test [11] and in test [13] was “inactive” in each case. For the same molecule, the call in [8], in [12] and in [14] was inactive.
As to `O=C1CCCc2c(O)cccc21`, the Potency result in test [1], in test [3], in test [4], in [5], in test [7] and in test [9] was “inactive” in each case. Also, the Potency result in test [10], in test [11], in test [18] and in [13] was “inactive” each time. In addition, the Potency in test [2] is 9.52 µM (active). Moreover, the molecule was classed as inactive in test [8], in [15], in test [16], in test [12], in test [17] and in test [19]. In addition, the result in [14] was inactive.
Take `CCCc1ncc(C(=O)O)s1`: the Potency result in test [2], in test [3], in [4], in test [5], in test [6] and in test [7] was “inactive” each time. The Potency entry in [9], in test [10], in test [11], in test [18] and in test [13] was “inactive” in each case. Besides, the call in [8], in [15], in test [16], in test [12], in test [17] and in test [14] was inactive.
As for `C/C(=N\O)c1ccc(OCC(=O)N2CCCCC2)cc1`, the Potency entry in test [2], in [3], in test [4], in [5], in test [6] and in [7] was “inactive” throughout. Moreover, the Potency result in [9], in [10], in [11], in test [18] and in test [20] was “inactive” throughout. For the same molecule, the result in test [8], in test [15], in test [16], in test [12], in [17] and in test [19] was inactive. Further, the outcome in test [14] was inactive. Besides, in [13], the Potency was 8.41 µM (active).
Consider `C=CCN1CCc2nc(N)sc2CC1`, for which the Potency result in test [2], in test [3], in [4], in test [5], in test [6] and in [7] was “inactive” throughout. The Potency entry in [9], in [10], in test [11], in [18], in test [20] and in test [13] was “inactive” each time. The molecule was classed as inactive in test [8], in [15], in test [16], in test [12], in [17] and in test [14].
Consider `O=C(OOC(=O)c1ccccc1)c1ccccc1`, for which the Potency entry in test [1], in [2], in test [4], in [5], in test [6] and in test [7] was “inactive” each time. Further, the Potency entry in [9], in test [10], in test [11], in [20] and in test [13] was “inactive” in each case. In addition, the result in test [8], in test [12], in [17] and in test [14] was inactive.
For `C[n+]1ccccc1/C=N/O`, the Potency entry in test [2], in [3], in test [4], in [5], in test [6] and in test [7] was “inactive” each time. Moreover, the Potency entry in test [9], in test [10], in test [11], in test [20] and in test [13] was “inactive” each time. Also, the molecule was called inactive in test [8], in test [15], in [16], in test [12], in [17] and in test [19]. The molecule was called inactive in test [14].
